Records with an inconclusive call do not appear. Where a call stands in place of a potency, no number is given. Active and inactive are the calls of the source. Calls come from the whole dose curve; as a rule, active = well fitted inhibition curve with a large enough effect; inconclusive = small, poorly fitted or top-dose-only effect; inactive = flat fitted curve, though single readings scatter.
What follows are compounds tested against Calcium and integrin-binding protein 1 (Homo sapiens) (UniProt Q99828) (assay: Primary qHTS for Identification of Calcium Integrin Binding Protein 1 (CIB1) Competitor (AID 1508620;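 note: GST tagged CIB1 binding a fluorescein labelled alphaIIb integrin peptide tracer; top concentration of the series differs between compounds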)). Details: CIB1-GST / FITC-alphaIIb peptide fluorescence polarization; series mostly up to 114 µM.
Sequence of Calcium and integrin-binding protein 1 (Homo sapiens) (Q99828 whole entry, looked up): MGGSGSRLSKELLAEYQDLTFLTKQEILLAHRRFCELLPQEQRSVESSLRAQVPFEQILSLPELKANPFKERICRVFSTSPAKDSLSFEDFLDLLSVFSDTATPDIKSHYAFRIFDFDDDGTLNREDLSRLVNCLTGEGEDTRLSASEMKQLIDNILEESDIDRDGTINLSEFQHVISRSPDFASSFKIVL
Summary of the method: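 Fluorescence polarization competition: CIB1-GST (1 uM final) preincubated with compound 15 min at room temperature, then FITC-labeled alphaIIb peptide (100 nM final) added for another 15 min. Polarization read at Ex 480/Em 540.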
For `CCOC(=O)c1ccc(-n2c(C)cc(-c3nnc4n3CCCCC4)c2C)cc1`, the Potency was “inactive”. For `COc1cccc(C2c3c(ncn(CCCN4CCOCC4)c3=N)Oc3ccc4ccccc4c32)c1` (centres undefined), the Potency was “inactive”. With `Cc1ccsc1CN(C)c1ncnc2ccc(-c3oc(-c4ccccc4)nc3C)cc12` the Potency was “inactive”. With `Fc1cnc(-c2ccccc2C(F)F)nc1NCc1ccc(-c2ccn[nH]2)cc1` the Potency was “inactive”. For `Cc1c(C(=O)N(C)CC2CCCO2)[nH]c2c1C(=O)CC(c1ccco1)C2` (centres undefined), the Potency was “inactive”. For `NC(=O)C1CCN(c2nc(-c3ccccc3C(F)(F)F)cs2)CC1`, the Potency was “inactive”. In the case of `Cc1ccc(OCCn2c(CCNC(=O)c3ccccn3)nc3ccccc32)cc1`, the Potency is reported as “inactive”. With `O=C1Cc2cc(C(=O)c3ccco3)ccc2N1` the Potency was “inactive”. For `NC(=O)C1CCN(c2nc(-c3ccccc3F)cs2)CC1`, the Potency was “inactive”. In the case of `O=S(=O)(Nc1nccs1)c1ccc(NCc2cc(F)ccc2O)cc1`, the Potency is reported as “inactive”. With `CC(Nc1nc(-c2ccccc2C(F)(F)F)nc2ccccc12)c1ccc(-c2ccncc2)cc1` (centres undefined) the Potency was “inactive”. In the case of `O=C(CN1C(=O)N/C(=C\c2cn(-c3cccc(C(=O)O)c3)cn2)C1=O)Nc1ccccc1Cl`, the Potency is reported as “inactive”. `CN(Cc1cccs1)c1ncnc2ccc(-c3ccc4cnn(C)c4c3)cc12` was tested, and the Potency was “inactive”. In the case of `CC(Nc1nc(-c2ccccc2C(F)(F)F)nc2ccccc12)c1ccc(-c2cccc(C(F)(F)F)c2)cc1` (centres undefined), the Potency is reported as “inactive”. In the case of `CC(C)(C)c1ccc(CSc2nc3ncc(Br)cc3[nH]2)cc1`, the Potency is reported as “inactive”. `COc1ccc(C(=O)N(Cc2cccs2)Cc2cccs2)c(O)c1` was tested, and the Potency was “inactive”. In the case of `Cc1ccc(OCCn2c(CCNC(=O)CCN3CCCCC3)nc3ccccc32)cc1`, the Potency is reported as “inactive”. `N#Cc1nc(Nc2cc(F)cc(F)c2)nc(Nc2cc(F)cc(F)c2)n1` was tested, and the Potency was “inactive”. In the case of `O=[S+]([O-])(Nc1ccccc1)c1ccc(NCc2cccc(C(F)(F)F)c2F)cc1`, the Potency is reported as “inactive”. In the case of `COc1ccc(COc2ccc(-c3nc4ccccc4[nH]3)cc2)cc1OC`, the Potency is reported as “inactive”. For `CN(C)CCCNC(=O)c1ccc(-c2cnc3c(O)cccc3c2)cc1`, the Potency was “inactive”. With `N#Cc1no[n+]([O-])c1-c1ccccc1` the Potency was “inactive”. `COc1ccc(C(=O)N(Cc2ccccc2)Cc2ccc(OC)c(COc3ccc(NC(C)=O)cc3)c2)c(O)c1` was tested, and the Potency was “inactive”. For `Cc1cc(NC(=O)Nc2nnc(C3CCCCC3)s2)ccc1F`, the Potency was “inactive”. In the case of `Cc1ccc(Nc2nc(C#N)nc(NC3CCCC3)n2)cc1`, the Potency is reported as “inactive”. In the case of `O=C(Nc1cc(C(F)(F)F)cc(C(F)(F)F)c1)Nc1nnc(-c2ccncc2)s1`, the Potency is reported as “inactive”. With `O=C(CCc1ccccc1)Nc1ncnc2c1C(c1ccccc1)c1c(ccc3ccccc13)O2` (centres undefined) the Potency was “inactive”. For `Cc1cc(-c2nnc3n2CCCCC3)c(C)n1-c1ccc(C(F)(F)F)cc1`, the Potency was “inactive”. For `Cc1cc(NC(=O)Nc2nnc(-c3ccncc3)s2)ccc1Br`, the Potency was “inactive”. With `Cc1cc(N[S+](=O)([O-])c2cc3c(cc2Cl)CCC(=O)N3)ccc1Br` the Potency was “inactive”. For `O=S(=O)(c1ccc2c(c1)OCCO2)C1CCC(O)CC1` (centres undefined), the Potency was “inactive”. `C(#Cc1cccs1)c1cccnc1` was tested, and the Potency was “inactive”. For `O=C1CCc2cc(S(=O)(=O)Nc3cccc(C(F)(F)F)c3)ccc2N1`, the Potency was “inactive”. For `COc1ccc(C(=O)O)cc1COc1ccc(NC(C)=O)cc1`, the Potency was “inactive”. For `Cc1cc(N[S+](=O)([O-])c2ccc(NC(=O)Cc3ccc(F)c(C)c3)cc2)no1`, the Potency was “inactive”. For `NC(=O)C1CCN(c2nccc(-c3ccc(Br)cc3)n2)CC1`, the Potency was “inactive”. In the case of `Cc1ccc2nc3sc(C(=O)NC4CCC(O)CC4)cc3cc2c1` (centres undefined), the Potency is reported as “inactive”. In the case of `O=C(OCC#CCSc1nnc(-c2cccs2)o1)c1ccc(F)cc1`, the Potency is reported as “inactive”. In the case of `COc1ccc(-c2nc3ccccc3c(=O)n2Cc2ccccc2)cc1CNc1ccc(NC(C)=O)cc1`, the Potency is reported as “inactive”.
